D2 ag-1 – agonists of human D2 dopamine receptor; HEK293 T-REx D2 cells, calcium flux agonist mode; P14416; activation, % at 2 µM; 0.53% of 340,000 active;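 active = activation over 3 SD above normal in the single-dose calcium agonist read, cut at about 30% in these data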
Target sequence (P14416 whole entry, looked up): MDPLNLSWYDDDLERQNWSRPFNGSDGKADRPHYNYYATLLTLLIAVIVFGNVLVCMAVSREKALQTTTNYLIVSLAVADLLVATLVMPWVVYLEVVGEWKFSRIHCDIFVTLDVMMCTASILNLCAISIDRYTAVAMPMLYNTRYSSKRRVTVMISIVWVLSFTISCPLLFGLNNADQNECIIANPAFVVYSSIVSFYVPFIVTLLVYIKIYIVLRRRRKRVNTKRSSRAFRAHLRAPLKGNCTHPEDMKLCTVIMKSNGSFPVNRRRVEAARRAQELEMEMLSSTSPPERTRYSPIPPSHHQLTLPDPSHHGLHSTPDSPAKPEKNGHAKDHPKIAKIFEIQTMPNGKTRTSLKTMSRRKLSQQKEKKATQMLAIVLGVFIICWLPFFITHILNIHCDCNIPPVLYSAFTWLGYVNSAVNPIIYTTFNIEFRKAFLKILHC
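Tetracycline-induced HEK293 T-REx cells with force-coupled D2 receptor, plated overnight at 30 C, loaded with no-wash calcium dye. After a 10 s baseline, compound was pin-added and calcium flux read kinetically for 180 s; calcium rises flagged agonists.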
D2 antag – D2 dopamine receptor (human) antagonism. P14416. HEK293 TREx D2 cells, calcium flux, dopamine EC80. inhibition, % at 10 µM. 2% of 340,000 active. AID 485344; in the data active = inhibition above about 30%; inactive = below that, where a call was filed
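HEK293 T-REx D2 cells, tet-induced, calcium dye no-wash. Cpd pintool add, 180 s kinetic, then EC80 DA, 180 s kinetic. Ca flux read.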
D2 PAM-1 – potentiates the human D2 dopamine receptor allosterically | AID 624464 | DiscoveRx D2 beta-arrestin cells, luminescence, 90 min; 100% = 57 uM dopamine signal | potentiation, % (concentration not given with the values) | P14416 | 0.23% of 360,000 active; in the data active = potentiation above about 50%; inconclusive = mostly about 30% to 49%
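PathHunter beta-arrestin assay in DiscoveRx D2 cells. Compounds were added with an EC20 of dopamine (50 nM final) for 90 min at 37 deg C. Luminescence was read 1 h after detection reagent, with 57 uM dopamine as the EC100 control.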
D2 ag-2 – human D2 receptor agonism in beta-arrestin assay; 0.084% of 360,000 active; P14416; DiscoveRx PathHunter D2 beta-arrestin, luminescence, 90 min; 100% = 57 uM dopamine signal; activation, % (test concentration not listed); in the data active = activation above about 40%; inconclusive = between about 15% and that limit
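Agonist mode: compounds alone added to overnight-plated D2 PathHunter cells for 90 min at 37 C, with 57 uM final dopamine (EC100) defining full response. Beta-arrestin recruitment detected by chemiluminescent reagent, read after 1 h at ambient temperature.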
D2 PAM-2 – positively modulates the human D2 dopamine receptor allosterically. P14416. HEK293 T-REx D2, calcium flux, EC20 dopamine potentiation. potentiation, % at 10 µM. 0.34% of 340,000 active. AID 485347;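 active = potentiation over 3 SD above the plate norm, cut at about 30% in these data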
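Using a no-wash calcium dye in inducible, force-coupled HEK293 Trex cells expressing D2, we tracked fluorescence each second for 180 s after compound, then for 180 s after EC20 dopamine to detect augmented signalling.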
D3 arrestin ag – confirmation of human D3 dopamine receptor agonists, beta-arrestin | shares compounds with D2 ag-1 | DiscoveRx D3 beta-arrestin cells, luminescence, 90 min | Potency, µM (highest dose often 76.9 µM), hits mostly activators | 4% of 2,300 active; also: nearly all actives have a fitted effect of over 70% in size
D2 ag-3 – counter-screen for D3 agonists: human D2 dopamine receptor agonism. shares compounds with D2 ag-1. DiscoveRx PathHunter D2 beta-arrestin, luminescence, 90 min; response scale: percent relative to full dopamine signal. AID 720507. Potency, µM (series often up to 76.9 µM), most hits filed as activators. 5.9% of 2,300 active; also: nearly all actives have a fitted effect of over 70% in size
A number is an active result; - = inactive; ? = inconclusive; . = no result given. An excerpt weighted towards active compounds, which were near 2.4% of everything screened. Unless noted, calls follow the shape of the dose curve; as a rule, active = well fitted activation curve with a large enough effect; inconclusive = small, poorly fitted or top-dose-only effect; inactive = flat fitted curve, though single readings scatter.

SMILES	D2 ag-1	D2 antag	D2 PAM-1	D2 ag-2	D2 PAM-2	D3 arrestin ag	D2 ag-3
CCCOc1cccc(C2c3c(-c4ccccc4O)n[nH]c3C(=O)N2Cc2ccco2)c1 (centres undefined)	-	.	.	.	-	.	.
CC(=O)CC(C)(C)NC(C)=S	34.3	-	-	-	-	-	-
CCOC(=O)CNC(=O)CSc1ncnc2c1cnn2-c1ccc(C)cc1	-	-	-	-	-	.	.
O=C(c1cccs1)N1CCN(Cc2ccncc2)CC1	62.6	-	-	-	-	-	?
COC(=O)CCN(C(=O)C12CC3CC(CC(C3)C1)C2)c1ccccn1	69	33	?	?	-	-	?
CC(C)OCCCN(Cc1ccco1)C(=O)c1cc2c(s1)-c1ccccc1OC2	-	.	.	.	-	.	.
Cc1ccc(CN(C)C(=O)COC(=O)CSc2cc(C)c3ccccc3n2)cc1	-	-	-	-	-	-	-
COCCOCC(O)CN1CCN(c2ccccc2)CC1 (centres undefined)	84	59	-	-	-	-	-
O=C(Nc1ccon1)c1nc[nH]c1C(=O)N1CCc2ccccc2C1	-	-	-	-	-	-	-
Cc1c(C(=O)NCCc2ccc(S(N)(=O)=O)cc2)cccc1[N+](=O)[O-]	-	-	-	-	-	.	.
Cc1c(Cc2ccccc2)c(=O)oc2c(O)c(O)ccc12	54.1	33.8	-	-	-	?	-
COc1ccc(CNS(=O)(=O)c2ccc3c(c2)N(C(C)=O)CCO3)cc1	-	-	-	-	-	.	.
CC1(c2ccccc2)NC(=O)N(CC(=O)Nc2ccc(S(=O)(=O)Nc3ncccn3)cc2)C1=O (centres undefined)	53	50	-	-	-	-	-
COC(=O)c1ccc(C(=O)N2CCCC(N3CCN(c4ccccc4)CC3)C2)nc1 (centres undefined)	43	-	-	-	-	-	-
CCOC(=O)c1c(C)[nH]c(C)c1C(=O)Cn1nnc(-c2ccccc2C)n1	-	-	-	-	-	-	-
Cc1cccc(NC(=O)Cn2nc(N3CCN(c4ccccc4)CC3)ccc2=O)c1C	-	.	.	.	-	.	.
Cc1cc(CN2CCN(CC(=O)Nc3cc(Cl)ccc3-n3cncn3)CC2)no1	41	-	-	-	-	-	-
CCc1c(C)c2ccc(O)c(CN3CCN(c4ccccc4)CC3)c2oc1=O	-	.	.	.	-	.	.
CCN(CC)S(=O)(=O)c1ccc(C)c(NC(=O)CNCc2ccccc2OC)c1	82	96	-	?	-	?	?
CCCn1c(=O)c2sccc2n2c(CCCC(=O)N3CCN(c4ccccc4)CC3)nnc12	-	.	.	.	-	.	.
Nc1nc(-c2ccccc2)c(-c2ccccc2)n1N	-	-	-	-	-	.	.
CSc1nc2ccccc2c(=O)n1C1CCOC(C)(C)C1 (centres undefined)	-	-	-	?	-	-	-
CCC(=O)N1C(Cc2ccccc2)COC1(C)C (centres undefined)	41	-	-	-	-	-	-
Oc1ccc(Cl)cc1CNCc1ccc(Cl)cc1	-	-	-	-	-	-	-
Cc1ccc(CNC(=O)Cn2c(=O)cc(-c3ccccc3)c3c(C)nn(C)c32)cc1	-	.	.	.	-	.	.
SMILES	D2 ag-1	D2 antag	D2 PAM-1	D2 ag-2	D2 PAM-2	D3 arrestin ag	D2 ag-3
Cc1ccc(NC(=O)C[n+]2cc(-c3ccccc3)n3c2CCC3)cc1	71	56	-	-	-	-	-
Cc1ccccc1/C=C/c1nc2ccccc2c(=O)[nH]1	-	-	-	-	-	.	.
O=C(Nc1ccc(C(F)(F)F)cc1[N+](=O)[O-])O[C@H]1[C@H](Cc2ccccc2)NS(=O)(=O)[C@H]2C[C@@H]3C=C[C@]12O3	44.3	-	-	?	-	-	-
Cc1ccc(CNc2ccc3cc(S(=O)(=O)N4CCCCC4)ccc3n2)cc1	-	.	.	.	-	.	.
Cc1cccc(C2CN(C)CCc3c2cc(O)c(O)c3Cl)c1 (centres undefined)	52	79	-	-	-	?	-
Cn1c(=O)[nH]c(=O)c2c1nc(N1CCN(CCO)CC1)n2Cc1ccccc1Cl	-	30	-	-	-	-	-
O=C(CC1NCCc2ccccc21)Nc1ccccc1Cl (centres undefined)	-	-	-	-	-	-	-
O=C(c1ccc([N+](=O)[O-])cc1)N1CCN(c2cccc3[nH]ccc23)CC1	-	-	-	-	-	.	.

Screens: PubChem BioAssay, National Center for Advancing Translational Sciences (NCATS)
